An excerpt weighted towards active compounds, which were near 9% of everything screened.
LMNA splice mod = qHTS Assay for Modulators of Lamin A Splicing | AID 1487, 2009 | HeLa LMNA splicing GFP/RFP minigene ratio, 48 h | Potency, µM (series often up to 46.1 µM), most hits filed as inhibitors | 200,000 tested, 0.01% active; active = well fitted inhibition curve with a large enough effect in the signal ratio, with a control signal flat, not every such curve was filed as active; inconclusive = small, poorly fitted or top-dose-only effect, or effect the other way, or a change in a side signal; the % refers to the signal ratio
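Read-out is the ratio of GFP to DsRed2 object intensity, acquired by 488 nm laser-scanning cytometry on HeLa lamin A-EGFP minigene reporter cells. Compound incubation 48 hrs at 37 °C in Opti-MEM with 2% FBS; DMSO 0.5% final.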
ALDH1A1 block = qHTS Assay for Inhibitors of Aldehyde Dehydrogenase 1 (ALDH1A1). Potency, µM (doses to about 75.3 µM), hits mostly inhibitors. Purified ALDH1A1, NADH fluorescence, propionaldehyde substrate. Aldehyde dehydrogenase 1A1 (Homo sapiens), P00352. AID 1030, 2008. 220,000 tested, 7.3% active
HPGD block = qHTS Assay for Inhibitors of HPGD (15-Hydroxyprostaglandin Dehydrogenase). 15-hydroxyprostaglandin dehydrogenase [NAD(+)] (Homo sapiens), P15428. purified HPGD, NADH fluorescence kinetic, PGE2 substrate. Potency, µM, actives largely listed as inhibitors. 150,000 tested, 4.3% active. AID 894, 2007
Target sequence (P15428 whole entry, looked up): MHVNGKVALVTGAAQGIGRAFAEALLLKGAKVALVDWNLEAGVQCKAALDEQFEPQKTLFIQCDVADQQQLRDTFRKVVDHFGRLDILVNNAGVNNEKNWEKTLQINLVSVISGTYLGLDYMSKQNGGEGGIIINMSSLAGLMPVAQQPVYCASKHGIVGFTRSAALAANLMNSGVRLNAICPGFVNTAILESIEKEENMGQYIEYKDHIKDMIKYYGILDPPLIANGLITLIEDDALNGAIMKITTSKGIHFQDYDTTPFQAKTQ
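NADH formation kinetics: reaction with 30 uM PGE2 and 1 mM NAD+ (final), 20 nM enzyme, Tris-HCl pH 8 with Tween 20, after 15 min compound preincubation at room temperature. Fluorescence change, last versus first of five reads.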
IMPase Li cell = qHTS Assay for Identifying the Cell-Membrane Permeable IMPase Inhibitors: Potentiation with Lithium | CHO-M1 cells, IP1 TR-FRET (IP-One), carbachol + lithium | Potency, µM (top dose mostly 59.4 µM), most hits filed as inhibitors | 210,000 tested, 0.35% active; active = well fitted curve in the direction sought with a large enough effect; inconclusive = small, poorly fitted or top-dose-only effect, or another doubt; inactive = no such curve, though single readings can be large; an effect the other way counts as inactive or inconclusive;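 also: IP1 builds up when IMPase is blocked and the TR-FRET signal falls; nearly all actives have a fitted effect of over 50% in size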
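Concentration–response in CHO-M1 cells, lithium-potentiated; 30 min at 37C. IP1 detected by competitive TR-FRET after 10 min lysis at RT. Hill-fitted AC50.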
Luc counter = Counterscreen for Luciferase (Kinase-Glo TM) Inhibition; Kinase-Glo luciferase, ATP luminescence, 8 min; Potency, µM (titrated, usually from 38.3 µM), usual class: inhibitors; 200,000 tested, 0.28% active; active = well fitted curve in the direction sought with a large enough effect; inconclusive = small, poorly fitted or top-dose-only effect, or another doubt; inactive = no such curve, though single readings can be large; an effect the other way counts as inactive or inconclusive; also: nearly all actives have a fitted effect of over 60% in size
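Compounds were added to a substrate mix at pH 7.2 (50 mM imidazole, 10 uM ATP, within the enzyme's linear range), followed by Kinase-Glo detection reagent; luminescence was measured after 8 minutes at ambient temperature.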
Hits are given with their value; – = inactive; ? = inconclusive; · = no result shown; [ ] = dose if it differs, or a comment. Unless noted, calls follow the shape of the dose curve; as a rule, active = well fitted inhibition curve with a large enough effect (not every such curve was filed as active); inconclusive = small, poorly fitted or top-dose-only effect, or another doubt; inactive = no such curve, though single readings can be large or run the other way.

SMILES | LMNA splice mod | ALDH1A1 block | HPGD block | IMPase Li cell | Luc counter
COc1ccc(-c2nc3c(c4c2C[C@H](c2ccccc2)OC4)CN(C(=O)NCCc2c[nH]c4ccccc24)CC3)c(C)c1 | –[9.22 µM] | –[13.5 µM] | – | – | –[7.66 µM]
CC(C)OC(=O)[C@@H]1CC[C@H](C)[C@@H](CCC[C@@H]2CC=C[C@H](CC#N)O2)O1 | · | – | – | – | –
Cc1ccc(N2CC(C(=O)OCc3ccc([N+](=O)[O-])cc3)CC2=O)cc1 (stereo not drawn) | – | 11µM | 25µM | – | –
COc1ccc(Br)cc1CNC(=O)C1CCN(S(=O)(=O)N2CCCCC2)CC1 | –[0.0737 µM] | 13µM | – | – | –
COc1ccc(C(=O)CSc2ccc(-c3ccccc3)nn2)cc1 | ? | 7.9µM | ? | – | –
COC(=O)c1ccc(C2NC(=O)c3c(sc(C)c3C)N2)cc1 (stereo not drawn) | · | 23.8µM | · | · | ·
Cc1nc(SCC(=O)c2ccc(F)cc2)n[nH]1 | ? | 4.47µM | 10µM | – | –
COCCNC(=O)c1ccc(N2CCCCC2)c(NS(=O)(=O)c2ccc(C)cc2)c1 | – | 8.9µM | – | – | –
CN(Cc1ccccc1NCC(=O)Nc1ccccc1C#N)C1CCCCC1 | ? | – | · | – | –
CC1CCc2sc(C(=O)NN=C3CCC(c4ccccc4)CC3)cc2C1 (stereo not drawn) | – | 1.3µM | – | – | –
O=C(c1ccc(COc2ccc(F)cc2)o1)n1cccn1 | – | – | – | – | –
C(=N\N1CCN(c2ccccn2)CC1)/c1ccco1 | · | 17.8µM | · | – | –
Cc1[nH]n(-c2cccc(Cl)c2)c(=O)c1C=NCC(C)C | – | – | · | – | –
Cc1ccc(C)c(-n2c(SCC(N)=O)nnc2-c2ccccn2)c1 | – | – | – | – | –
O=C(Nc1ccccc1)Nc1ccc(C(=O)N2CCOCC2)cc1 | – | – | 15.8µM | – | 3.16µM
Cc1cccc(-c2oc(C)c(C)[n+]2[O-])c1 | – | 3.5µM | – | – | –
O=C(c1ccc(Cl)cc1)c1coc2ccc(O)cc12 | ? | – | – | – | –
c1ccc2[nH]c(SCCN3CCOCC3)nc2c1 | – | – | – | – | –
Cn1cccc1CC(=O)N/N=C/c1cccc2ccccc12 | – | ? | 16µM | – | –
COCCn1c(=O)c(-c2cccc(C#N)c2)nc2cnc(Oc3ccc(OC)cc3)nc21 | – | ? | · | – | ·
O=C(NCc1ccco1)c1cc(-c2ccccn2)nc2ccccc12 | – | – | – | – | –
O=C1C2=C(Nc3ccccc3SC2c2ccco2)c2ccccc21 (stereo not drawn) | – | 6.31µM | – | – | –
O=C(C1=C[C@@H]2[C@H]3C(=O)N(c4ccccc4)C(=O)[C@H]3[C@@H](C(=O)c3ccc(Cl)cc3)N2C=C1)c1ccccc1 | – | 20µM | – | – | –
COc1c(O)cccc1O | · | – | – | – | –
COc1ccc(N2C(=O)C3CCCN3C2=O)cc1 (stereo not drawn) | – | – | – | – | –
SMILES | LMNA splice mod | ALDH1A1 block | HPGD block | IMPase Li cell | Luc counter
CCOc1cc(/C=C2\C(=O)N(Cc3ccco3)C(C)=C2C(=O)OC)ccc1O | ? | 16µM | · | – | –
CC1(C)Cc2c(sc(NC(=O)c3ccccc3)c2C(=O)O)CO1 | · | 22µM | · | – | –
Cc1[nH]c2ccccc2c1[C@H]1[C@@H](CC#N)C1(C)C | – | 22.4µM | – | – | –
N#Cc1c(NC(=O)c2cc(C3CC3)on2)sc2c1CCC2 | ? | ? | – | – | –
CCOC(=O)C1=C(C)OC(N)=C(C#N)C1c1cc2c(cc1[N+](=O)[O-])OCO2 (stereo not drawn) | ? | ? | · | – | –
CCOc1ccc(NC(=O)CCC(=O)NNC(=O)Nc2cccc(Cl)c2)cc1 | – | – | · | – | –
CCN1CCC(=NNC(=O)CC23CC4CC(CC(C4)C2)C3)CC1 | – | 1.8µM | – | – | –
O=C(CSc1ccc(-c2ccco2)nn1)N1CCCCCC1 | ? | ? | · | – | –
Cc1ccc(S(=O)(=O)NCc2nc3cccnc3n2Cc2ccccc2Cl)c(C)c1 | – | · | · | · | ·
N#Cc1cc2ccccc2nc1SCc1ccccn1 | – | – | 25µM | – | –
O=C(CCl)Nc1cccc(-c2cnc3ccccc3n2)c1 | ? | 0.891µM | – | – | –
COc1ccccc1CNc1nc(-c2ccco2)nn1S(=O)(=O)c1ccc2ccccc2c1 | – | · | · | · | ·
CSc1ccccc1-n1nnnc1SCc1ccccc1 | ? | 7.08µM | – | – | –
COc1ccc(NC(=O)C(c2ccc(OC)cc2)N(Cc2ccco2)C(=O)CC2NC(=O)NC2=O)cc1 (stereo not drawn) | · | – | · | – | –
CC(C)(C)c1ccc(CN2N=Nc3ccccc3S2(=O)=O)cc1 | ? | 22µM | ? | – | –
Brc1cccc(-c2cnc3n2CCCCC3)c1 | ? | – | ? | – | –
CC1CCCN(C(=O)C2(NC(=O)Nc3cccc(F)c3)CCCCC2)C1 (stereo not drawn) | –[9.22 µM] | – | · | – | –
Cc1cccc(C)c1OCc1nnc(NC(=O)CSc2ccc(Cl)cc2)s1 | – | – | – | – | –
Cc1cccc(-n2c(C)cc(/C=N/O)c2C)c1 | – | ? | ? | – | –
Cc1ccc2cc(CN(Cc3ccc(F)cc3)Cc3nnnn3C3CCCC3)c(=O)[nH]c2c1 | – | 14µM | – | – | –
CCN(CC)S(=O)(=O)c1ccc2c(c1)nc(CN(C)C(=O)Nc1cccc(Cl)c1)n2C | – | · | · | · | ·
Cc1ccc(C(=O)CSC2=C(C#N)C(c3ccco3)C3=C(CC(C)(C)CC3=O)N2)cc1 (stereo not drawn) | ? | 12.6µM | – | – | –
N#CN(Cc1ccccc1)Cc1ccccc1 | · | 39.8µM | · | · | ·

Compound activity as filed in PubChem BioAssay.
